Autofluor 339: intrinsic fluorescence of library compounds, ex339/em460 – biochemical, MLSMR library, data from DPM-DC assay, artefact control, profiling panel; compound autofluorescence, ex339/em460 nm, NADH buffer; stronger effect = higher value; 1 = no-compound wells, NADH background; fluorescence fold increase at 10 µM; 65,000 compounds, 5.5% hits;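 active = at 10 µM, mean starting fluorescence two-fold or more over control wells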;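 note: signal is the first read of a kinetic run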
Abs 340nm: absorbance at 340 nm; compound absorbance at 340 nm, fold over control; fold change at 10 µM; 65,000 tested, under 10 active; AID 708;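 active = at 10 µM dose, initial 340 nm absorbance at least 2 fold that of control wells; inactive = change under 2 fold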;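 note: initial absorbance extrapolated from kinetic A340 decline of NADH oxidation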
NADH enzymes: inhibition of NAD/NADH coupling enzymes, library profiling; AID 774; 65,000 compounds, 0.02% hits; coupled PK/LDH NADH assays, four targets; IC50, µM (titrated, usually from 10 µM), for the others: at the highest dose inhibition;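 active = single-dose screening hits from any of four coupled enzyme assays that gave an IC50 when retested across doses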;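 note: the DPM-DC format reads NADH fluorescence rather than 340 nm absorbance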
Spn MK inh: blocks S. pneumoniae mevalonate kinase; purified MK, PK/LDH-coupled NADH absorbance 340 nm; inhibition, % at 10 µM; 65,000 compounds, 0.48% hits; AID 555;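 active = ranked among the strongest by inhibition in the single 10 µM screen, a fixed top-ranked set picked for dose follow-up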
DPM-DC inhibit: inhibitors of Streptococcus pneumoniae diphosphomevalonate decarboxylase | purified DPM-DC, PK/LDH coupled NADH fluorescence | AID 556 | 65,000 compounds, 0.49% hits | calls only at 10 µM;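 active = the 320 compounds with the highest percent inhibition in the single-dose primary screen, excluding strongly autofluorescent ones, cut at about 32% in these data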;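 note: kinetic rate of NADH fluorescence loss reporting ADP formed by the decarboxylase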
Spn PMK inh: inhibitors of Streptococcus pneumoniae phosphomevalonate kinase; purified PMK, PK/LDH-coupled NADH absorbance 340 nm; inhibition, % at 10 µM; 65,000 compounds, 0.49% hits; AID 539;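 active = top-ranked compounds by inhibition in the single 10 µM screen, taking a fixed number of the strongest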;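 note: 0% = full reaction with DMSO carrier and 100% = background rate without enzyme reaction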
* = called active by the depositor; i = inactive; · = no result given; + = active, no number. An excerpt weighted towards active compounds, which were near 6.8% of everything screened.

SMILES	Autofluor 339	Abs 340nm	NADH enzymes	Spn MK inh	DPM-DC inhibit	Spn PMK inh
Cn1cc(C(=O)c2ccc(Cl)cc2)cc1-c1nc2ccccc2n1C	1.24	1.11	1.0%	0.0	i	3.0
CCOC(=O)c1sc2nc(C)cc(C)c2c1N	2.4*	1.02	4.0%	6.0	·	8.0
CCc1ccc2[nH]c(=O)c(CN(Cc3ccccc3)Cc3nnnn3Cc3ccco3)cc2c1	1.22	1.04	4.0%	9.0	i	3.0
Cc1nc2[nH]c(=O)c3c(n2n1)NC1=C(C(=O)CC(C)(C)C1)C3c1ccc(F)cc1 (centres undefined)	3.78*	1.08	5.0%	1.0	·	8.0
CC1(C)Oc2ccc3ccc(=O)oc3c2-c2cnoc21	2.16*	1.08	8.0%	5.0	·	10.0
Cc1cc(=O)oc2c1c(C)nn2-c1ccc(C(=O)OC(C)C)cc1	1.03	0.99	1.0%	5.0	i	1.0
Clc1ccc(C(c2nnnn2C2CCCC2)N2CCN(Cc3ccncc3)CC2)cc1 (centres undefined)	1.08	1.01	8.0%	0.0	i	25.0*
COc1ccc(NC(=O)CN2c3cccc4cccc(c34)S2(=O)=O)cc1	2.33*	1.01	5.0%	0.0	i	13.0
COCc1cc(C)c(C#N)c(=S)[nH]1	1.07	1.03	26.0%	58.0*	i	21.0
COc1ccccc1-c1nc(C#N)c(N2CCN(Cc3ccccc3)CC2)o1	3.1*	1.02	18.0%	12.0	i	13.0
COCCCn1c(-c2ccccc2)nc2ccccc2c1=O	1.1	1.03	1.0%	2.0	i	0.0
O/N=C(\Cc1cscn1)c1ccc(O)cc1O	1.08	1.03	7.0%	12.0	i	9.0
COC(=O)Cn1c(CN2CCC(Cc3ccccc3)CC2)nc2c1c(=O)n(C)c(=O)n2C	1.05	0.98	7.0%	4.0	i	16.0
COc1ccc(NC(=O)c2nc[nH]c2C(=O)Nc2ccccc2C)cc1	3.24*	1.09	7.0%	0.0	i	9.0
O/N=C1/CCCCC1c1ccccn1 (centres undefined)	1	0.98	8.0%	10.0	i	10.0
NCCCSC1=NCCCN1	1.04	0.97	1.0%	3.0	i	0.0
Cc1ccc(S(=O)(=O)n2nc(-c3cccnc3)nc2N)cc1	1.05	1.02	4.0%	9.0	i	3.0
Cc1ccc2[nH]c(=O)c(CN(Cc3ccc4c(c3)OCO4)Cc3nnnn3Cc3ccco3)cc2c1	1.09	1.01	4.0%	8.0	i	11.0
CCOc1ccc(S(=O)(=O)N(CC(=O)Nc2cc(C)on2)Cc2ccccc2Cl)cc1	1.12	1.03	5.0%	1.0	i	15.0
CN(C)c1ccc(-c2nnc(-c3ccc(S(=O)(=O)C(F)F)cc3)o2)cc1	1.35	1.07	7.0%	8.0	i	10.0
COc1ccc(-c2nc3c(n2O)CCCC3=O)cc1OC	3.54*	1.12	10.0%	6.0	·	13.0
CC(=O)Nc1ccc2nc(-c3cccnc3)[nH]c2c1	1.34	1.06	4.0%	8.0	i	0.0
COc1cc2c(C(=O)NCc3ccccn3)cn(C)c(=O)c2cc1OC	1.14	1.02	2.0%	3.0	i	0.0
CCCC1(CCC)NC(=O)NC1=O	1.05	0.98	2.0%	4.0	i	7.0
Cc1ccc(OCC(=O)Nc2ccc(-c3nc4ncccc4o3)cc2)c(C)c1	2.17*	1.16	0.0%	0.0	·	0.0
SMILES	Autofluor 339	Abs 340nm	NADH enzymes	Spn MK inh	DPM-DC inhibit	Spn PMK inh
Cc1ccc2c(n1)sc1c(N)ncnc12	2.14*	1.03	15.0%	9.0	i	14.0
CC1(C)CC(=O)C2=C(C1)Nc1[nH]n(-c3ccccc3)c(=O)c1C2c1ccc2c(c1)OCO2 (centres undefined)	1	1.24	9.0%	13.0	i	4.0
O=C(NCc1ccco1)c1cc2n(n1)C(C(F)(F)F)CC(c1ccc(Cl)c(Cl)c1)N2 (centres undefined)	1.14	1.02	2.0%	6.0	i	1.0
Cn1c(C(=O)N2CCN(c3ccccn3)CC2)cc2c(=O)n(C)c3ccccc3c21	1.07	1.05	5.0%	7.0	i	3.0
C=CCn1c(NCc2ccccc2)nc2ccccc21	1.04	0.99	8.0%	0.0	i	25.0*
COc1cc2cc(CN(CCCO)S(=O)(=O)c3ccccc3)c(=O)[nH]c2cc1OC	3.89*	1.12	3.0%	5.0	·	0.0
COC(=O)c1ccc(N2C(=O)CC(Sc3n[nH]c(C)n3)C2=O)cc1 (centres undefined)	0.99	1.01	12.0%	11.0	i	12.0
COc1ccc(-c2coc3cc(O)ccc3c2=O)cc1OC	3.62*	1.08	16.0%	0.0	+	17.0
CCCOC1CCCN(C(=O)c2cc(Cl)c(Cl)cc2C(=O)O)C1 (centres undefined)	1.1	1.01	6.0%	9.0	i	8.0
Cc1n[nH]c(=S)n(/N=C/c2ccccn2)c1=O	1.11	1.05	23.0%	11.0	i	43.0*
COC(=O)C1=C(C)NC(C)=C(C(=O)OC)C1c1ccc(NC(C)=O)cc1	2.08*	1.1	11.0%	1.0	i	9.0
CC1(C)CC(=O)C2=C(C1)N(c1cccc(O)c1)C1=C(C2)C(=O)CC(C)(C)C1	3.62*	1.03	12.0%	10.0	·	13.0
CCCCC(=O)Nc1nn(C)c2nc3c(C)cccc3cc12	2.4*	1.02	12.0%	10.0	i	15.0
COC(=O)CN(c1ccccn1)S(=O)(=O)c1ccccc1	3.14*	1.03	10.0%	2.0	i	6.0
COc1ccc(-c2ccc(-c3noc(C4CCCCC4)n3)c(OC)n2)cc1	3.67*	1.08	8.0%	6.0	·	10.0
CC(=O)Nc1cccc(NC(=O)c2c(-c3ccccc3Cl)noc2C)c1	1.03	1.04	4.0%	7.0	i	4.0
Nc1c(C(=O)NCC2CCCO2)c2nc3ccccc3nc2n1/N=C/c1ccncc1 (centres undefined)	1.15	1.07	3.0%	1.0	i	9.0
CCC(C(=O)OC)n1cnc2c(nnn2-c2cccc(Cl)c2)c1=O (centres undefined)	1	1.03	5.0%	8.0	i	6.0
COc1ccc2oc(C(=O)C3CC3)c(N)c2c1	2.07*	1.13	10.0%	2.0	i	8.0
COc1ccc(Br)cc1CNC(=O)C1CCN(S(=O)(=O)N2CCCC2)CC1	1.07	1.01	12.0%	5.0	i	30.0*
O=C(c1cc(-c2ccncc2)nc2ccc(Cl)cc12)N1CCN(C(=O)C2CCCO2)CC1 (centres undefined)	1.05	1.12	8.0%	6.0	i	11.0
CN(C)CCNC(=O)c1ccc(COCC(F)(F)F)cc1	1	0.99	3.0%	8.0	i	1.0
CC1CN(C(=O)c2cc3c(s2)CCC3)CC(C)O1 (centres undefined)	1.12	1	3.0%	1.0	i	7.0
CCOC(=O)CNC(=O)Cn1cnc2sc(C)c(S(=O)(=O)N3CCC(C)CC3)c2c1=O	1.07	0.98	8.0%	11.0	i	13.0
O=C1NC(c2ccccc2Cl)Nc2ccccc21 (centres undefined)	4.97*	1.03	5.0%	1.0	·	9.0
CCOC(=O)N1CCN(C(=O)c2ccc3c(c2)N(CC)CCS3)CC1	2.04*	1.03	11.0%	11.0	·	10.0
c1csc(Cn2c(-c3cccs3)nc3ccccc32)c1	2.81*	1.05	14.0%	13.0	i	3.0

Assay outcomes (PubChem BioAssay)
